Compound activity as filed in PubChem BioAssay.
EWS-Fli block: blocks EWS/Fli oncoprotein-driven transcription. A673 NR0B1-luciferase reporter, viability-normalised. inhibition, % at 12.6 µM. actives 0.67% (n = 350,000);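 active = mean inhibition of at least 50% after viability correction, with every replicate also passing that limit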;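 note: firefly luciferase signal divided by Alamar Blue viability fluorescence both relative to DMSO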
LGR2 antag: Drosophila LGR2 receptor signaling inhibition; HEK293 LGR2, CRE-luciferase, bursicon-stimulated, 4 h; AID 720647; actives 0.35% (n = 380,000); inhibition, % at 9.99 µM;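 active = drop in luminescence signal, shown as inhibition above about 50% in the replicate tests, limit read from the data, passing the limit was not always enough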;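 note: agonist challenge used bursicon conditioned medium at about half maximal strength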
CFTR F508del cor: CFTR F508del correction in bronchial cells | CFBE cells, YFP halide quenching; stimulated with forskolin plus potentiator P3; % fluorescence drop versus neutral controls | activity (quench increase), % at 7.58 µM | actives 0.36% (n = 350,000) | AID 720511;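 active = mean added fluorescence quench of at least 8% versus neutral control, with both replicates also reaching 8%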;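 note: cells transiently co-express mutant CFTR-F508del with the halide-sensitive YFP; corrector assay measuring rescue of mutant channel to the surface after 24 h compound exposure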
PAX8 reporter: PAX8 transcriptional activity inhibition; RMG-I TPO-luciferase reporter, SteadyGlo, 24 h; actives 1.2% (n = 360,000); AID 652154; inhibition, % at 12.6 µM;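 active = mean replicate inhibition at least 60% with every replicate also reaching 60%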;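 note: luciferase light reporting Pax8 driven TPO promoter activity; plate controls were median of neutral control wells for no effect and mitoxantrone controls for full effect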
* = called active by the depositor; / = no result given. A selection: hits, their analogues and other compounds. The true share with any hit is near 1.8%.

SMILES | EWS-Fli block | LGR2 antag | CFTR F508del cor | PAX8 reporter
COc1ccc(OC)c(CCNC(=O)Cn2nc(C)c3c(C)n(-c4ccc(C)cc4)nc3c2=O)c1 | 16 | 12 | 4 | 71*
Brc1cccc(-c2nc3cccnc3nc2-c2cccc(Br)c2)c1 | 17 | -10 | 5 | 6
Cc1ccc(Nc2nc(N)c3ccccc3n2)cc1C | 44 | 81* | -1 | -12
COc1ccccc1/C=N/NC(=O)c1[nH]c(C)c(C(=O)N/N=C/c2ccccc2OC)c1C | 0 | -1 | 1 | 12
CCCNC(=O)C1(C)CCN(C(=O)/C=C/c2ccccc2)C1 (configuration not stated) | -1 | 3 | -3 | -1
C[C@H]1CCCCO[C@@H](CN(C)S(=O)(=O)c2ccc(Cl)cc2)[C@@H](C)CN([C@@H](C)CO)C(=O)c2cc(NC(=O)CCC(F)(F)F)ccc2O1 | 7 | 20 | 0 | 73*
Nc1nc(N)c2c(ccc3c2ccn3Cc2cccc([N+](=O)[O-])c2)n1 | 39 | 3 | 3 | 117*
COc1ccc(C(=O)c2cc([N+](=O)[O-])ccc2N2CCOCC2)cc1 | 48 | 4 | 11* | 105*
COc1ccccc1-c1ccc2c(c1)[C@H]1[C@H](CCN1C(=O)C1CCCCC1)[C@@H](CO)N2 | 9 | -6 | 3 | 90*
COc1cc(C2c3cc4c(cc3OC(Nc3ccc(C(=O)O)cc3)C2C)OCO4)cc(OC)c1OC (configuration not stated) | 52* | -9 | 8 | 30
C[C@@H]1CN([C@H](C)CO)C(=O)c2cc(NC(=O)CCCCCC(=O)Nc3ccccc3N)ccc2O[C@@H]1CN(C)Cc1ccc(C(F)(F)F)cc1 | / | -7 | 3 | 95*
Clc1ccc(OCc2nc(-c3ccccn3)no2)c(Br)c1 | 24 | 69* | 2 | -53
Cc1cc(C)nc(Nc2ccc(O)cc2)n1 | -3 | -25 | -3 | 1
COc1ccc(CN2C[C@@H](O)COC[C@H]3O[C@@H](CC(=O)N4CCc5ccccc5C4)CC[C@@H]32)cc1 | 6 | -6 | 5 | 10
CC(=O)O[C@@H]1[C@H]2[C@@H](C[C@@H](C)[C@@H]3C=CC(=O)[C@@]13C)OC(=O)[C@@H]2C | -6 | 5 | -3 | -14
COc1ccc(/C(C)=N/NC(=O)CNC(=O)c2cccs2)cc1 | -5 | -3 | 3 | 4
O=C(NCCc1ccccc1)c1coc(=O)c(Br)c1 | 23 | -39 | 1 | 65*
O=c1cc(-c2ccc(O)cc2)oc2ccc3ccccc3c12 | 89* | 100* | 6 | 110*
CC(c1ccccc1)N1C(=O)NC(NC(=O)C(C)(C)C)(C(F)(F)F)C1=O (configuration not stated) | / | 32 | / | 11
Cc1ccc(CNC(=O)c2ccc3c(=O)c(O)c(-c4ccc(C)cc4)[nH]c3c2)cc1 | 9 | 29 | 14* | 70*
C[C@H](CO)N1C[C@H](C)[C@H](CN(C)Cc2ccc(Cl)c(Cl)c2)OCCCC[C@H](C)Oc2ccc(NC(=O)Nc3ccc(C(F)(F)F)cc3)cc2C1=O | 4 | 19 | 3 | 88*
Cc1csc(NC(=O)c2cn3ccccc3n2)n1 | 73* | 89* | 1 | 78*
N#C/C(=C/c1ccco1)C(N)=S | -5 | -4 | 1 | 2
CCC(=O)N1C[C@@H](C)[C@@H](OC)CN(C)C(=O)c2ccc(NC(=O)c3cc(C)on3)cc2OC[C@H]1C | -3 | -2 | 1 | 6
O=C(CCC(=O)c1ccccc1)NCCc1c[nH]c2ccccc12 | 10 | 1 | 2 | 122*
SMILES | EWS-Fli block | LGR2 antag | CFTR F508del cor | PAX8 reporter
C[C@@H]1CN([C@H](C)CO)C(=O)Cc2cc(NC(=O)c3ccncc3)ccc2O[C@H]1CN(C)Cc1ccc(C(=O)Nc2ccccc2N)cc1 | -5 | 13 | -1 | -26
O=C(Nc1nnc(-c2ccco2)s1)c1ccccc1 | / | 24 | / | /
C=CC[C@@H](CC(=O)N(CCO)Cc1ccccc1)C(=O)N[C@H](C)COC(=O)[C@@H](CC=C)Cc1ccc(F)cc1 | 10 | 17 | -3 | 19
Cc1noc(C)c1S(=O)(=O)Nc1ccc2c(c1)C(=O)N([C@@H](C)CO)C[C@@H](C)[C@H](CN(C)Cc1ccc(C(=O)O)cc1)OCCCC[C@H](C)O2 | -5 | -5 | -2 | -7
Clc1ccc(-c2cccs2)nn1 | 2 | / | 0 | -13
O=C(NCc1ccccc1)/C(=C\c1ccc(O)cc1)NC(=O)c1ccco1 | 4 | -6 | 2 | -8
CCOC(=O)Cc1csc(NC(=O)c2ccc(S(=O)(=O)N3CCCC3)cc2)n1 | / | 16 | / | /
Cc1ccc(CNS(=O)(=O)c2ccc(-c3cnc(C4CC4)o3)cc2)cc1 | -3 | -5 | 2 | 2
CCOC(=O)c1sc(N(Cc2ccccc2)C(=O)CCl)nc1C | 57* | -6 | 1 | -52
Cc1ccc(S(=O)(=O)N(C)C[C@H]2Oc3c(NC(=O)Nc4ccc(F)cc4)cccc3C(=O)N([C@@H](C)CO)C[C@H]2C)cc1 | 30 | -24 | 1 | 78*
COc1ccc(-c2cnc3c(NC=O)cc(-c4cc(OC)c(OC)c(OC)c4)cn23)cc1OC | 28 | -1 | 4 | 31
CCC(=O)Nc1cc2nn(-c3ccc(C)cc3)nc2cc1C | 77* | 40 | -2 | -118
O=C(Nc1cccc(F)c1)N1CCCCN2[C@H](CO)[C@@H](c3ccc(C#Cc4ccccc4)cc3)[C@H]2C1 | 42 | 23 | 3 | 116*
COc1cc2cc(CCCOC(=O)c3ccco3)oc(=O)c2cc1OC | -6 | -2 | 3 | 3
CCOC(=O)/C=C/C(=O)Nc1ccc(S(=O)(=O)Nc2cc(C)on2)cc1 | -1 | 7 | -3 | 8
COc1cccc(NC(=O)c2cc3ccccc3oc2=O)c1 | 33 | 25 | 4 | -108
CC(C)(C)C(=O)Nc1ccc(NC(=O)c2ccco2)nc1 | 88* | 98* | 1 | 109*
COC(=O)CCCCCCCCC(O)CN1CCCCC1 (configuration not stated) | / | -2 | / | -2
COc1ccc(C#Cc2ccc3c(c2)[C@@H]2[C@@H](CCN2C(=O)c2cccc(F)c2)[C@@H](CO)N3)cc1 | -7 | -25 | 8.7* | 10
Nc1ccc(S(=O)(=O)c2ccccc2)nc1 | -17 | -1 | 1 | 11
